From PubChem BioAssay (NCI)
Compounds without any hit were thinned out: in the full panel of roughly 79,000, 15% have a hit. Calls of active or inactive are those of the source. Rule as the data show it: active = growth inhibition above about 70%; inactive = the rest.

Assay: NCI Yeast Anticancer Drug Screen. Data for the wt2 strain (AID 169);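 also: 0% = growth of vehicle-treated yeast cultures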
Conditions: S. cerevisiae wt2 strain growth inhibition, hits give high values
Method: Growth inhibition of yeast strains with defined genetic alterations is measured as a screen for potential anti-cancer activity. Selected strains with alterations in DNA damage repair or cell cycle control were exposed to compounds and growth inhibition was measured relative to vehicle treated controls. The strain used in this assay is wt2

Measured: growth inhibition

CCNCC(=O)O[C@]1(CC)C(=O)OCc2c1cc1n(c2=O)Cc2cc3ccccc3nc2-1
inactive: at 1.2 µM -29% | at 3.7 µM -32% | at 11.0 µM -19% | at 33.0 µM 25%
active: at 100.0 µM 76%

CCS(=O)(=O)[O][Sn]([CH2]C)([CH2]C)[O]S(=O)(=O)CC
inactive: at 1.2 µM -32% | at 3.7 µM -21% | at 11.0 µM -26% | at 33.0 µM -4%
active: at 100.0 µM 77%

COC(=O)C1=C(C(=O)OC)C2OC1c1cc3ccccc3cc12
inactive: at 1.2 µM 13% | at 3.7 µM 29%
active: at 11.0 µM 76% | at 33.0 µM 99% | at 100.0 µM 99%

COC(=O)C1C2c3ccccc3C(c3ccccc32)C1C(=O)OC (stereo not given)
inactive: at 1.2 µM -2% | at 3.7 µM -6% | at 11.0 µM -1% | at 33.0 µM 5% | at 100.0 µM -1%

C/C(=N\N=C(N)N)C(CN1CCOCC1)C(c1ccccc1)c1c(O)c2ccccc2oc1=O (stereo not given)
inactive: at 1.2 µM -1% | at 3.7 µM 0% | at 11.0 µM 0% | at 33.0 µM 35%
active: at 100.0 µM 95%

CC(=O)O/C(=C1\C[C@H]2[C@@H]3CC=C4C[C@@H](OC(C)=O)CC[C@]4(C)[C@H]3CC[C@]2(C)C1=O)C(F)(F)F
inactive: at 1.2 µM -1% | at 3.7 µM 0% | at 11.0 µM -2% | at 33.0 µM -1% | at 100.0 µM 2%

O=C1c2ccccc2C(=O)C(Cl)C1Cl (stereo not given)
active: at 11.0 µM 82% | at 33.0 µM 99% | at 100.0 µM 99%
inactive: at 1.2 µM 9% | at 3.7 µM 24%

N#CC(C#N)=Cc1ccc(C#N)cc1
inactive: at 1.2 µM -1% | at 3.7 µM -1% | at 11.0 µM -1% | at 33.0 µM 1% | at 100.0 µM 5%
